HSP90 inh: HSP90 inhibitors, primary screen, cell lysate, luminescence. actives 0.91% (n = 290,000). Heat shock protein HSP 90 (rabbit reticulocyte lysate; luciferase refolding). inhibition, % at 5.6 µM. AID 1789, 2009. Rabbit reticulocyte lysate, luciferase refolding luminescence, 3 h;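 active = inhibition above the screen-wide mean plus 3 SD, computed separately per campaign, cut at about 16% in these data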;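 note: 0% = DMSO wells and 100% = 60 µM geldanamycin wells; inhibitors lower the luminescence because luciferase stays unfolded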
p-CIP stab down: p/CIP-EGFP fusion destabilizers, primary screen, fluorescence, F442A cells; decrease of EGFP signal, % at 10 µM; actives 0.01% (n = 290,000); 16 h;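 active = EGFP signal decrease of at least 30% at 10 µM or well 3 SD below plate mean, unless failing retest; inactive = the rest, including hits failing retest or dose response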
NALP1 inh: NALP1 inflammasome inhibitors in reconstituted yeast, colorimetric, S. cerevisiae, triplicate retest. inhibition, % at 10 µM. actives 0.61% (n = 280,000). S. cerevisiae NALP1/ASC/caspase-1 growth, X-gal OD620, 72 h. AID 2071, 2009; in the data active = inhibition mostly above about 24%, no sharp cut-off; inactive = mostly below about 32%
Hsp70 activator: Hsp70 transcriptional activators, primary screen, cell-based, HeLa, Hsp70 promoter luciferase, luminescence, 10 µM; activation, % at 10 µM; actives 0.04% (n = 200,000); HeLa Hsp70 promoter luciferase reporter; scaled: vehicle 0, proteasome-inhibitor control 100%;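 active = activation above the mean across all tested compounds plus 3 SD, cutoff set per campaign, cut at about 5.5% in these data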;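 note: 100% = MG132 at 30 µM as the positive control and 0% = DMSO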
HSF1 inh: HSF1 inhibitors in luciferase reporter cells, primary screen, cell-based, NIH3T3, luminescence; NIH3T3-HGL HSE-luciferase, MG132-induced, luminescence 8 h; stronger effect = lower value; activity change, negative = inhibition, % at 7.5 µM (by protocol); actives 0.77% (n = 300,000);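 active = more than half of replicate wells show activity change below -50%, luminescence cut by over half; inconclusive = some wells, but at most half, below -50%; inactive = no replicate well below -50%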;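 note: luciferase reports HSF-1 transcriptional activity via heat shock element; 0% = median of DMSO wells and -100% = zero luminescence signal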
HSF-1 act: HSF-1 activators, primary screen, NIH3T3-HGL cells, MG132 stress, luminescence, single point; NIH3T3-HGL HSF-1 luciferase reporter, 8 h; 100% = twice DMSO control signal; activation, % at 9 µM; actives 1.7% (n = 300,000); AID 504408, 2011;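 active = mean replicate activation of at least 50% with a set share of replicates each reaching 50%; inconclusive = only one of those two conditions met; inactive = mean below 50% and too few replicates reaching it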;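 note: 0% = median of the neutral control wells and 100% = twice that signal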
HSP90 inh confirm: HSP90 inhibitors, confirmation, cell lysate, luminescence | shares compounds with HSP90 inh | rabbit reticulocyte lysate, luciferase refolding luminescence, 3 h | inhibition, % at 5.9 µM | actives 64% (n = 2,300) | AID 1846, 2009; in the data active = inhibition above about 18%;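 note: 0% = vehicle wells and 100% = reference inhibitor wells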
luciferase ctr: firefly luciferase inhibitors, HSP90 counter-screen, confirmation, artefact control for HSP90 inhibitor project, biochemical, luminescence, triplicate. shares compounds with HSP90 inh. purified native firefly luciferase. inhibition, % at 5.9 µM. actives 48% (n = 2,300). AID 1847, 2009;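 active = inhibition above the mean inhibition of all tested sample wells plus 3 SD, cut at about 10% in these data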;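 note: 0% = DMSO with luciferase and 100% = wells lacking luciferase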
Active calls of the source: *; ? = inconclusive; / = no result given. Shown are actives, neighbours in structure and some others; about 3.8% of the full set was active somewhere.

SMILES	HSP90 inh	p-CIP stab down	NALP1 inh	Hsp70 activator	HSF1 inh	HSF-1 act	HSP90 inh confirm	luciferase ctr
Cc1ccoc1C(=O)Nc1ccc2ccccc2c1	24*	-11	23	/	11	32	56*	47*
O=C(Cn1nnc(-c2cccc(C(F)(F)F)c2)n1)NNS(=O)(=O)c1cccc(C(F)(F)F)c1	-3	1	17	/	-3	7	/	/
CCN1CCc2c(OCc3ccc(C)cc3)cccc2C1=O	2	0	12	0	/	/	/	/
COCCn1c(C)c(C)c2c(NCCc3ccccc3)ncnc21	60*	-8	16	/	-73*	-76	63*	63*
CCOc1c(Cl)cc(C(=O)Nc2cccc(C(=O)O)c2)cc1Cl	30*	8	-8	0	18	41	47*	9.8*
Cc1cc(C)c(C)c(OCC(=O)O/N=C(\N)c2ccccn2)c1	-1	9	7	0	4	16	/	/
COc1ccc2cc(C(=O)N/N=C/c3sc4ccccc4c3O)ccc2c1	18*	-12	12	0	-8	6	0	-10
O=C(Nc1ccc2c(c1)OCO2)c1ccc(Cl)cc1Cl	24*	-3	7	/	26	53*	37*	22*
CCOc1ccccc1NC(=O)Nc1ccc2c(c1)OCO2	-1	4	9	/	5	16	/	/
COCCCN1C(=O)c2ccc(C(=O)NCCc3ccccc3)cc2C1=O	22*	3	26	/	-1	23	42*	24*
Cc1nn(C)c(C)c1NC(=O)Nc1ccc(Cl)c(Cl)c1	-4	9	22	0	-3	-4	/	/
Cc1ccc(C)c(C(=O)COC(=O)c2cccc(N3C(=O)c4c(C)nc5ccccc5c4C3=O)c2)c1	27*	2	29	0	-34	-32	14	-3
CC(C)(C)c1csc(NC(=O)Cc2cccs2)n1	-1	-8	8	0	12	4	/	/
CC(=O)Nc1ccc2c(c1)CN(c1cc(C)ccc1C)CO2	3	-4	37	0	4	2	/	/
O=C(c1ccc(Cl)c([N+](=O)[O-])c1)N(Cc1ccco1)C1CCS(=O)(=O)C1 (configuration not stated)	-1	0	-1	/	-6	-4	/	/
Cc1cc(N=Nc2ccc(C)c(N=Nc3cc(C)c(N)cc3N)c2)c(N)cc1N	17*	2	1	/	-16	-19	33*	51*
COc1ccc(C(=O)Nc2ccc(C(=O)Nc3cccc(C)c3)cc2)cc1	-4	-9	16	/	-4	8	/	/
Cc1c(OCc2ccc(C(=O)O)o2)ccc2c3c(c(=O)oc12)CCC3	50*	-8	10	0	-9	-2	63*	13*
Cc1ccc(NC(=O)Cn2cc(S(=O)(=O)c3ccc(C)cc3)c(=O)c3cc(F)ccc32)cc1	-3	-3	29	0	28	40	/	/
COc1ccc(OC)c(NC(=O)c2[nH]c(C)c(C(C)=O)c2C)c1	27*	-10	10	0	9	-2	-2	-4
COc1ccc(C(=O)/C=C/c2ccc(C)cc2)c(OC(=O)c2ccc([N+](=O)[O-])cc2)c1	-3	1	21	0	-5	14	/	/
CN(CCOc1ccccc1)C(=S)Nc1ccc(OC(F)F)cc1	-3	-5	-5	/	-22	-27	/	/
